Shiga toxin inh = inhibitors of Shiga toxin in Vero cells | AID 2315 | hit rate 9.2% among 290,000 | inhibition, % at 38.7 µM | Vero cells, Shiga toxin protein synthesis inhibition reporter; in the data active means inhibition mostly above about 28%, no sharp cut-off; inactive means mostly below about 43%; further: 0% is about no effect
Cycloheximide cs = counter-screen hit for Shiga toxin inhibitors, cycloheximide; cell reporter, cycloheximide protein synthesis inhibition counterscreen; max response, %; hit rate 12% among 300,000; AID 2314; in the data active means max response mostly above about 13%, no sharp cut-off; inactive means mostly below about 14%; further: read at 38.3 µM for the half of the compounds with a filed dose; 0% is about no effect
Pf growth 96h = P. falciparum growth inhibition at 96 hours | hit rate 6.9% among 320,000 | AID 504834 | P. falciparum luciferase reporter growth, 96 h | Potency, µM (doses to about 28.7 µM), inactives show at the highest dose activity change, negative = inhibition, most hits filed as inhibitors; further: potency means the concentration at half of the fitted maximal effect; on the % scale 0 is the no-effect control and ±100 the full control effect
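Two-generation exposure (96 h) targets delayed-death phenotype. Reporter parasites carrying integrated firefly luciferase, in red cells at 2% hematocrit and 0.05% parasitemia final, kept at 37 C, 5% CO2; luminescence loss indicates inhibition.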
SARS PLpro yeast = inhibitors of SARS-CoV papain-like protease in yeast; S. cerevisiae expressing SARS-CoV PLpro, growth rescue; Potency, µM (doses to about 32.9 µM), inactives show at the top dose activity, positive = growth rescue, actives largely listed as activators; hit rate 0.19% among 330,000; calls by dose curve; further: potency means the concentration at half of the fitted maximal effect; 0% is about no effect; nearly all actives have a fitted effect of over 55% in size
Pf growth 48h = P. falciparum growth inhibition at 48 hours (one generation). P. falciparum luciferase growth in erythrocytes, 48 h. Potency, µM (series often up to 28.7 µM), without a hit: at the highest dose activity change, negative = inhibition, usual class: inhibitors. hit rate 5.9% among 310,000; further: potency means the concentration at half of the fitted maximal effect; on the % scale 0 is the no-effect control and ±100 the full control effect
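Luminescence readout; reporter = integrated firefly luciferase in P. falciparum. RBC culture at 2% hematocrit, 0.1% parasitemia final, 37 C/5% CO2; decreased signal taken as growth inhibition.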
NS1 function inh = inhibitors of influenza NS1 protein function | hit rate 0.4% among 270,000 | Potency, µM (top dose mostly 46.1 µM), without a hit: at the top dose activity, positive = more growth; calls by dose curve; further: potency means the concentration at half of the fitted maximal effect; actives are rising curves; nearly all actives have a fitted effect of over 50% in size
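Growth recovery, yeast-based: influenza A NS1 expressed in S. cerevisiae causes slow growth, and suppressors are detected by OD600. The parent strain without NS1 is used as positive control.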
Active calls of the source: *; ? = inconclusive; nt = not tested or not shown; [ ] = another dose, or the depositor's remark. Shown are actives, neighbours in structure and some others; about 21% of the full set was active somewhere. Unless noted, the call rests on the fitted dose curve; in most records, active means well fitted inhibition curve with a large enough effect; inconclusive means small, poorly fitted or top-dose-only effect, or another doubt; inactive means no such curve, though single readings can be large or run the other way.

SMILES	Shiga toxin inh	Cycloheximide cs	Pf growth 96h	SARS PLpro yeast	Pf growth 48h	NS1 function inh
O=C(CSc1ccccn1)Nc1ccc2c(c1)OCCO2	89*	54*	208%	-4%	163%	-9%
C=CCc1ccc(OCCn2nnc3ccccc32)c(OC)c1	53*	50*	?	2%	28%	-29%
CN1CCN(c2cc(N3CCc4ccccc4C3)c(F)cc2[N+](=O)[O-])CC1	-10	-2	?	-5%	?	1%
O=C(Cc1ccc(Cl)cc1)Oc1cccc2cccnc12	-9	2	2.6µM*	-136%	0%	?
C#C[C@]1(O)CC[C@H]2[C@@H]3CCC4=CC(=O)CC[C@]4(C)[C@H]3CC[C@@]21C	4	-2	?	-1%	-6%	1%
O=c1cc(CO)oc(C(Nc2ccccn2)c2ccc(F)cc2)c1O (stereo not given)	-5	-1	26%	-1%	8%	23%
N=c1c2ccccc2nnn1-c1ccc(C(F)(F)F)cc1	76*	40*	?	-2%	0.29µM*	nt
Cc1cc(C(F)(F)F)nc(SCC(=O)Nc2cc(C)on2)n1	-21	-4	18%	-1%	nt	-3%
CCOC(=O)N1CCN(c2nc3ccccc3nc2C(C#N)C(=O)NCCc2ccccc2)CC1 (stereo not given)	-7	-3	?	1%	7.4µM*	-44%
CCCCn1c(N)c(N(CC(C)C)C(=O)C2CCN(c3ncnc4sc(C)c(C)c34)CC2)c(=O)[nH]c1=O	nt	nt	2.9µM*	5%	5.2µM*	nt
COc1ccc(NC(=O)CCCSc2ccccc2)cc1	28	24*	75%	-4%	58%	6%
COCc1c(C(=O)NCC2COc3ccccc3O2)oc2ccccc12 (stereo not given)	nt	nt	?	0%	12µM*	nt
O=C(CC(=O)NC1CCCCC1)N/N=C/c1ccc(Cl)cc1	-17	8	4.7µM*	4%	0%	2%
O=C(Cc1ccc(Cl)c(Cl)c1)OCC(=O)c1ccc[nH]1	17	3	4%	-14%	7%	-59%
CCOC(=O)C1=C(CSc2nc(-c3ccncc3)ccc2C#N)OC(N)=C(C#N)C1c1cccnc1 (stereo not given)	30	2	?	1%	13µM*	7%
CC1=Nc2ccccc2N=C(NC(=O)CSc2nnnn2-c2ccccc2)C1c1ccccc1 (stereo not given)	13	-1	-20%	nt	?	-10%
COc1ccc(-c2cn(Cc3ccc4c(c3)C(=O)c3ccccc3C4=O)nn2)cc1	14	6	9%	-6%	?	-3%
O=C(COC(=O)c1cc(Br)ccc1O)NNC(=O)c1cccs1	nt	nt	26%	-2%	-10%	nt
O=C(OCc1ccc(Cl)c(Cl)c1)c1ccc[nH]1	111*	23*	102%	-33%	87%	-66%
COC(=O)c1ccc(C(=O)NC(=S)Nc2nc3c(s2)CC(C)CC3)cc1 (stereo not given)	7	27*	-9%	6%	9%	-1%
CNc1c([N+](=O)[O-])cnn1-c1ccccc1F	43	41*	21%	1%	51%	3%
Nc1nc2cc(S(=O)(=O)NC3=NCCCCC3)ccc2s1	10	-1	?	3%	?	12%
COc1ccc(-c2nn(-c3ccccc3)cc2/C=N/NC(N)=S)cc1OC	17	-2	15µM*	25%	12µM*	?
Nc1cc(Cl)ccc1C(=O)OCC(=O)NCc1cccs1	nt	nt	nt	-6%	nt	nt
Cc1cc(Cl)c(S(=O)(=O)N2CCSCC2)cc1OCC(=O)NC1CCCCC1	-9	3	11%	7%	nt	12%
SMILES	Shiga toxin inh	Cycloheximide cs	Pf growth 96h	SARS PLpro yeast	Pf growth 48h	NS1 function inh
Cc1cc(/C=C2\C(=N)N3N=C(C(C)C)SC3=NC2=O)c(C)n1-c1ccccc1	21	9	12µM*	-4%	-2%	nt
Cc1ccc(S(N)(=O)=O)cc1NC(=O)/C=C/c1ccc2c(c1)OCO2	17	10	302%	1%	38%	nt
O=C(CN1CCOCC1)Nc1ccc2c(c1)CCC2	34	17*	134%	2%	137%	-33%
COC(=O)CN(c1ccccn1)S(=O)(=O)c1ccccc1	28	0	2.3µM*	2%	23%	-11%
Nc1ccccc1-c1nc2ccccc2[nH]1	92*	45*	117%	-13%	131%	-71%
CC(C)c1ccc(-c2nnn(CC(=O)N3CCCCC3)n2)cc1	nt	9	7%	2%	4%	15%
Cc1ccc(Nc2nc(N)nc(CSc3nc(C)cc(C)n3)n2)cc1	-5	3	?	nt	?	1%
Cc1ccc(-c2nnc(-c3ccc(NC(=O)c4ccco4)cc3)o2)cc1	19	2	?	-9%	-29%	?
CC(C)(C)[C@@H]1C=C(C(=O)N2CCN(Cc3ccccc3)CC2)O[C@H](OCc2ccc(CO)cc2)C1	-15	-1	15µM*	-1%	?	-9%
O=C(CSc1ccc([N+](=O)[O-])cn1)Nc1ccc2[nH]c(=O)[nH]c2c1	-15	-1	4.7µM*	1%	11%	-10%
Nc1ccccc1C(=O)N1CCCC1	-9	10	6%	4%	5%	nt
CCN1C(=O)[C@H]2[C@@H](c3ccc(SC4CCCCC4)cc3)N[C@@](CC(C)C)(C(=O)OC)[C@H]2C1=O	nt	nt	2.9µM*	10%	12µM*	nt
O=C(NC1(C(F)(F)F)N=C2SCCN2C1=O)c1ccccc1F (stereo not given)	-11	-2	1%	1%	73%	5%
Cc1ccc(CCN2CC(C(=O)NCCCN3CCCCC3)CC2=O)cc1 (stereo not given)	-1	1	7.4µM*	1%	0%	-5%
COc1ccccc1/C=C/C=N/n1c(-c2ccc(C)cc2)n[nH]c1=S	-12	-2	-14%	20%	-3%	?
COc1ccc2c(C)cc(C)nc2n1	-7	-3	1%	0%	-16%	-1%
CC1=Nc2ccccc2N=C(NC(=O)c2ccccc2)C1c1ccccc1 (stereo not given)	35	18	?	-2%	4.1µM*	-1%
CC(C)(C)OC(=O)NCCC(=O)N/N=C/c1cccc2nccnc12	15	-2	?	0%	-1%	0%
Cc1cc(=O)n(CC(C)O)c(O)c1C#N (stereo not given)	-6	-3	nt	2%	-13%	4%
Cc1ccc(OCCC(=O)OCC(=O)Nc2cc(S(=O)(=O)N(C)C)ccc2C)cc1	5	8	3%	-2%	-9%	nt
CCC(=O)Nc1nc(-c2ccc3c(c2)CC(C)N3S(C)(=O)=O)cs1 (stereo not given)	39	26*	56%	-1%	0%	-2%

Screening data from PubChem.
